The list is not random: actives were taken first. Their share in the collection is about 2.4%.
PLC-gamma1 inh – inhibitors of human phospholipase C gamma1; inhibition, % at 12.2 µM; 370,000 tested, 0.84% active; purified PLC-gamma1, fluorogenic substrate, fluorescence; in the data active = inhibition above about 9.5%
LEDGF integ inh – blocks HIV-1 LEDGF/p75-dependent DNA integration; TR-FRET IN-LEDGF/p75 DNA integration, Eu/Cy5; inhibition, % at 3.7 µM; 370,000 tested, 0.64% active;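 active = inhibition above the screen-wide mean plus 3 SD, cut at about 13% in these data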;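 also: signal is the Cy5 over europium emission ratio at 671 and 618 nm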
MBD2 DNA inh – inhibitors of human MBD2 binding to methylated oligonucleotide | TR-FRET | Q9UBB5 | 370,000 tested, 0.31% active | inhibition, % at 4.4 µM | AID 686964; in the data active = inhibition above about 13%
UHRF1 binding – UHRF1 methyl-DNA binding inhibition. inhibition, % at 4.4 µM. 370,000 tested, 0.75% active. AID 687016. UHRF1 binding to methylated oligo, TR-FRET; in the data active = inhibition above about 21%;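 also: UHRF1 SRA domain binding a hemimethylated CpG hairpin DNA probe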
PLC-beta3 inh – PLC-beta3 (human) inhibition, primary screen | Q01970 | Purified PLC-beta3, fluorogenic substrate, fluorescence | inhibition, % at 12.2 µM | 370,000 tested, 0.18% active | AID 720704
PLCgamma1 ctr – counter-screen for PLC-beta3 inhibitors: inhibitors of human PLC-gamma1; shares compounds with PLC-gamma1 inh; purified PLC-gamma1, fluorogenic substrate, fluorescence; inhibition, % at 12.3 µM; 3,300 tested, 3.1% active; AID 743258; in the data active = inhibition above about 9.5%
PLCb3 confirm – human PLC-beta3 inhibition, confirmation; shares compounds with PLC-gamma1 inh; purified PLC-beta3, fluorogenic substrate fluorescence; inhibition, % at 12.3 µM; 3,300 tested, 1% active
Numbers stand for hits. Rule as the data show it, unless noted: active = inhibition above about 11%; inactive = the rest.

How did CCOC(=O)CSc1cc(=O)n(CC)c2ccccc12 do in these assays?
PLC-gamma1 inh: 10; LEDGF integ inh: inactive; MBD2 DNA inh: inactive; UHRF1 binding: inactive; PLC-beta3 inh: inactive; PLCgamma1 ctr: inactive; PLCb3 confirm: inactive

How did O=C(NC(=S)Nc1ccc(Cc2ccncc2)cc1)c1ccccc1Cl do in these assays?
PLC-gamma1 inh: inactive; LEDGF integ inh: inactive; MBD2 DNA inh: inactive; UHRF1 binding: inactive; PLC-beta3 inh: inactive

Results for Cc1nccn1CCCNC(=O)c1nc(Cn2cc([N+](=O)[O-])cn2)no1 ?
PLC-gamma1 inh: 9.6; LEDGF integ inh: inactive; MBD2 DNA inh: inactive; UHRF1 binding: inactive; PLC-beta3 inh: inactive; PLCgamma1 ctr: inactive; PLCb3 confirm: inactive

How did O=C1NC2c3c(I)sc(I)c3C(=O)C2O1 (stereo not drawn) do in these assays?
PLC-gamma1 inh: inactive; LEDGF integ inh: inactive; MBD2 DNA inh: inactive; UHRF1 binding: inactive; PLC-beta3 inh: inactive

What do the screens show for `CCCC1CCC2(CC1)CCC2OC(=O)Nc1ccc(F)cc1` (stereo not drawn)?
PLC-gamma1 inh: inactive; LEDGF integ inh: inactive; MBD2 DNA inh: inactive; UHRF1 binding: inactive; PLC-beta3 inh: inactive

How did CC1(C)CC(C2N3CC4(C)CN2CC(C)(C3)C4=O)CCO1 (stereo not drawn) do in these assays?
PLC-gamma1 inh: 13; LEDGF integ inh: inactive; MBD2 DNA inh: inactive; UHRF1 binding: inactive; PLC-beta3 inh: inactive; PLCgamma1 ctr: inactive; PLCb3 confirm: inactive

What do the screens show for `Cc1ccc(S(=O)(=O)N(C)CCCC(=O)N2CCN(C=O)CC2)cc1`?
PLC-gamma1 inh: 10; LEDGF integ inh: inactive; MBD2 DNA inh: inactive; UHRF1 binding: inactive; PLC-beta3 inh: 11; PLCgamma1 ctr: inactive; PLCb3 confirm: inactive

How did Cc1oc2ccc(OCc3cccc(Cl)c3)cc2c1C(=O)O do in these assays?
PLC-gamma1 inh: inactive; LEDGF integ inh: inactive; MBD2 DNA inh: inactive; UHRF1 binding: inactive; PLC-beta3 inh: inactive

Results for CCOc1ccc(C(=O)N(CN2CCCC2=O)c2ccccc2)cc1 ?
PLC-gamma1 inh: 9.9; LEDGF integ inh: inactive; MBD2 DNA inh: inactive; UHRF1 binding: inactive; PLC-beta3 inh: inactive; PLCgamma1 ctr: inactive; PLCb3 confirm: inactive

How did O=C(c1cccc(C(=O)N2CCN(c3ncccn3)CC2)c1)N1CCN(c2ncccn2)CC1 do in these assays?
PLC-gamma1 inh: inactive; LEDGF integ inh: inactive; MBD2 DNA inh: inactive; UHRF1 binding: inactive; PLC-beta3 inh: inactive

Results for CCOc1ccc(N(CC(=O)Nc2c(C)n(C)n(-c3ccccc3)c2=O)S(=O)(=O)c2ccc3c(c2)N(C(=O)C2CCC2)CC3)cc1 ?
PLC-gamma1 inh: inactive; LEDGF integ inh: inactive; MBD2 DNA inh: inactive; UHRF1 binding: inactive; PLC-beta3 inh: inactive

What do the screens show for `COc1ccc(NC(=O)C2C3CCC(C3)C2C(=O)O)cc1OC` (stereo not drawn)?
PLC-gamma1 inh: 17.8; LEDGF integ inh: inactive; MBD2 DNA inh: inactive; UHRF1 binding: inactive; PLC-beta3 inh: inactive; PLCgamma1 ctr: inactive; PLCb3 confirm: inactive

Results for CC(/C=N/n1c(-c2ccc(C)cc2)n[nH]c1=S)=C\c1ccco1 ?
PLC-gamma1 inh: inactive; LEDGF integ inh: inactive; MBD2 DNA inh: inactive; UHRF1 binding: inactive; PLC-beta3 inh: inactive

How did O=S1(=O)c2ccc(Br)cc2OC[C@@H](Cc2ccccc2)N1Cc1cn(Cc2ccc(Cl)cc2)nn1 do in these assays?
PLC-gamma1 inh: inactive; LEDGF integ inh: inactive; MBD2 DNA inh: inactive; UHRF1 binding: inactive; PLC-beta3 inh: inactive

Results for COC(=O)[C@]12C[C@H](CC(=O)NCCc3ccccc3OC)C(=O)N(Cc3ccc(Cl)cc3Cl)C1=C[C@H](COCc1ccccc1)O[C@@H]2C ?
PLC-gamma1 inh: inactive; LEDGF integ inh: inactive; MBD2 DNA inh: inactive; UHRF1 binding: inactive; PLC-beta3 inh: inactive

Results for Nc1ccc(C(=O)N/N=C\C=C\c2cccc([N+](=O)[O-])c2)cc1 ?
PLC-gamma1 inh: 15; LEDGF integ inh: inactive; MBD2 DNA inh: inactive; UHRF1 binding: inactive; PLC-beta3 inh: 16; PLCgamma1 ctr: inactive; PLCb3 confirm: inactive

Results for Cc1ccc(Sc2ncccc2[N+](=O)[O-])cc1 ?
PLC-gamma1 inh: inactive; LEDGF integ inh: inactive; MBD2 DNA inh: inactive; UHRF1 binding: inactive; PLC-beta3 inh: inactive

Screening results as filed in PubChem BioAssay.
